The results in this text go back to PubChem BioAssay (Tox21).

The source made the active and inactive calls. Entries that show only a call come without a potency. Calls come from the whole dose curve.

This assay in a line: G protein-coupled receptor (GPCR) small molecule agonists, calcium flux assay: HEK293 wild type cell line counter screen (AID 1920065). The conditions noted are these: HEK293 WT calcium flux, fluorescence, agonist mode; series mostly up to 57.6 µM. In short, it runs like this:
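In this agonist-mode screen, ATP is the positive control and DMSO the vehicle. Cells grow 18 h before a 1 h dye incubation at 37 C; signal is taken at Ex/Em 480/540 over 3 min.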
Take `O=C1O[C@H]([C@H](O)CO)C(O)=C1O`: the Potency entry is “inactive”. For `COC(=O)c1ccc(O)cc1`, the Potency entry is “inactive”. As for `S=c1nc[nH]c2nc[nH]c12`, the Potency entry is “inactive”. As for `C[C@]12CCC(=O)C=C1CC[C@@H]1[C@@H]2C(=O)C[C@@]2(C)[C@H]1CC[C@]2(O)C(=O)CO`, the Potency entry is “inactive”.

For the compound `C/C=C/C(=O)N(CC)c1ccccc1C`, the Potency result is “inactive”. Regarding `O=c1c(-c2ccc(O)cc2)coc2cc(O)cc(O)c12`, the Potency entry was “inactive”. In the case of `CN(N=O)C(=O)N[C@@H]1[C@@H](O)[C@H](O)[C@@H](CO)O[C@@H]1O`, the Potency result is “inactive”. For the compound `CCCCC1C(=O)N(c2ccccc2)N(c2ccccc2)C1=O`, the Potency result was “inactive”. Next, `CC12CCC(CC1)C(C)(C)O2`: “inactive”; `OC[C@@H](O)[C@@H](O)[C@H](O)[C@H](O)CO`: “inactive”; `CCCN(CCC)S(=O)(=O)c1ccc(C(=O)O)cc1`: “inactive”. For the compound `Cc1ncc([N+](=O)[O-])n1CCO`, the Potency result is “inactive”.

As for `CCCCOC(=O)c1ccc(N)cc1`, the Potency result was “inactive”. In the case of `C#C[C@]1(O)CC[C@H]2[C@@H]3CCC4=CC(=O)CC[C@@H]4[C@H]3CC[C@@]21CC`, the Potency result was “inactive”. Next, `c1ccc2c(c1)c1cccc3ccc4cccc2c4c31`: “inactive”.

Consider `CC1(C)O[C@@H]2C[C@H]3[C@@H]4C[C@H](F)C5=CC(=O)CC[C@]5(C)[C@H]4[C@@H](O)C[C@]3(C)[C@]2(C(=O)CO)O1`, for which the Potency entry is “inactive”.

As to `CC(C)=CCC/C(C)=C/CO`, the Potency entry is “inactive”. For `CN1C(C(=O)Nc2ccccn2)=C(O)c2ccccc2S1(=O)=O`, the Potency entry was “inactive”. Turning to `Cc1noc(NS(=O)(=O)c2ccc(N)cc2)c1C`, the Potency result was “inactive”. Next, `Cc1cc(=O)n(-c2ccccc2)n1C`: “inactive”. The entry for `CC(C)(Oc1ccc(C2CC2(Cl)Cl)cc1)C(=O)O` (stereo not given) is “inactive”; for `OC[C@@H](O)[C@@H](O)[C@H](O)[C@@H](O)CO` it is “inactive”. In the case of `OC(Cn1cncn1)(Cn1cncn1)c1ccc(F)cc1F`, the Potency result was “inactive”.

In the case of `OCCO`, the Potency entry is “inactive”.

Take `NS(=O)(=O)c1cc2c(cc1Cl)NCNS2(=O)=O`: the Potency entry is “inactive”.

Take `O=C(O)Cc1ccccc1Nc1c(Cl)cccc1Cl`: the Potency entry is “inactive”. Consider `CC(C)(C#N)c1cc(Cn2cncn2)cc(C(C)(C)C#N)c1`, for which the Potency entry is “inactive”.

`C[C@]12CC[C@@H]3c4ccc(O)cc4CC[C@H]3[C@@H]1C[C@@H](O)[C@@H]2O`: the Potency entry was “inactive”.

As to `CC[C@H](C)C(=O)O[C@H]1C[C@@H](C)C=C2C=C[C@H](C)[C@H](CC[C@@H]3C[C@@H](O)CC(=O)O3)[C@H]21`, the Potency entry was “inactive”. Next, `Cc1nnc(NS(=O)(=O)c2ccc(N)cc2)s1`: “inactive”; `NC(=O)c1ccccc1O`: “inactive”. As to `CC(C)Cc1ccc(C(C)C(=O)O)cc1` (stereo not given), the Potency entry was “inactive”. In the case of `CC(C)(Oc1ccc(Cl)cc1)C(=O)O`, the Potency result is “inactive”. For `COc1ccccc1OCC(O)CO` (stereo not given), the Potency entry was “inactive”. Next, `NC(=O)c1cccnc1`: “inactive”; `CC(=O)[C@@]1(O)CC[C@H]2[C@@H]3C[C@H](C)C4=CC(=O)C=C[C@]4(C)[C@@]3(F)[C@@H](O)C[C@@]21C`: “inactive”. The entry for `CC(=O)Nc1nnc(S(N)(=O)=O)s1` is “inactive”; for `NNCCc1ccccc1` it is “inactive”.

Consider `CCOC(N)=O`, for which the Potency entry is “inactive”. Next, `CCCCCCc1ccc(O)cc1O`: “inactive”.
